Structures are written as SMILES. Values joined by “and” are separate entries in the source; they are usually repeats but may differ in a detail not shown here. Identical values can stand only once. Records with an inconclusive call do not appear. Active and inactive are the calls of the source. Unless noted, calls follow the shape of the dose curve; as a rule, active = well fitted curve in the direction sought with a large enough effect; inconclusive = small, poorly fitted or top-dose-only effect, or another doubt; inactive = no such curve, though single readings can be large; an effect the other way counts as inactive or inconclusive.

Experiment [1] can be described thus: Stat Signaling Pathway (AID 446; active = well fitted curve in either direction with a large enough effect, not every such curve was filed as active;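 also: ME-180 cervical cancer cells given 40 pM IL-6 alongside compound; SIE-controlled beta-lactamase reporter measured as 460/530 nm FRET emission ratio; % is scaled to controls: 0 for no effect and ±100 for the full control effect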). The essentials:
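ME-180 cells carrying a SIE-driven beta-lactamase reporter are stimulated with 40 pM IL-6 for 5 h at 37C in the presence of compound. The 460/530 nm FRET substrate ratio is read after 2.5 h at RT. Data are normalised to 300 pM IL-6 and to 125 nM JAK inhibitor controls.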

Experiment [2] addresses Glucocorticoid receptor (Homo sapiens) (UniProt P04150). The experiment can be described thus: GR-GFP Redistribution (AID 450;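 active = compounds whose dose series gives a full or clear partial fitted curve of increased nuclear translocation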; also: potency is read from the fitted curve at half-maximal effect). As to conditions: U2OS GR-GFP nuclear translocation, laser cytometry, 2 h.
Experiment [3] has the same target. Briefly: GR-EFC Redistribution (AID 451; calls by dose curve; also: potency is read from the fitted curve at half-maximal effect). As to conditions: CHO-K1 GR-EFC translocation, beta-gal luminescence, 2 h. The essentials: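 CHO-K1 cells expressing nuclear EA and GR-ED fragments of b-gal; compounds titrated up to 46 uM final, 2 h at 37 C. GR nuclear translocation read as complemented b-gal luminescence after 1 h RT detection.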
For experiment [4], the target named is 3',5'-cyclic-AMP phosphodiesterase 4B (Homo sapiens) (UniProt Q07343). The experiment can be described thus: qHTS Assay for Inhibitors of PDE-IV (AID 607; active = well fitted activation curve with a large enough effect in the main read-out, with a control signal flat, not every such curve was filed as active; also: % of control where 0% means no effect). The essentials: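 HEK293 ACTOne cells with CNG channel (1000/well), endogenous PDE4; membrane potential dye, compounds up to 22.9 uM final. Fluorescence Ex 535/Em 590; RO 20-1724 (100 uM final) as reference.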

The nature of experiment [5]: Confirmation and Secondary Assay for Modulators of Hemoglobin Beta Chain Splicing at IVS2 705 locus (AID 930).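 Also: HeLa cells stably expressing the EGFP-705 splicing reporter; GFP fluorescence per well restored by corrected splicing of the IVS2-705 intron in EGFP; % of control where 0% means no effect.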 The essentials: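 First, HeLa EGFP-705 cells are seeded at 500/well in Optimem with 2% FCS and left overnight. Next, compound or DMSO is added for 2 days. Finally wells are laser-scanned and total peak GFP intensity scored.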
The nature of experiment [6]: qHTS Assay for Lipid Storage Modulators (AID 1519; calls by dose curve; as to activity change, negative = inhibition: % is scaled to controls: 0 for no effect and ±100 for the full control effect). As to conditions: Drosophila S3 cells, BODIPY lipid droplet/cell ratio, laser cytometry, cells loaded with oleic acid. The essentials:
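Cells seeded at 5,000 per well were treated with compounds over a concentration series and loaded with oleic acid (400 uM, as added). Lipid droplet fluorescence (488 nm excitation, 500-530 nm channel) was read by laser-scanning cytometry and normalized to 20 uM Triacsin C.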

Experiment [7] concerns the target DNA dC->dU-editing enzyme APOBEC-3G (Homo sapiens) (UniProt Q9HC16). The experiment can be described thus: qHTS for inhibitors of Vif-A3G interactions: Validation (AID 588379). Also: 0% is about no effect. The essentials:
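HeLa cells stably expressing Vif and A3G-eYFP, 700 cells/well, incubated overnight at 37 deg C, then exposed to compound overnight at 37 deg C. Inhibition of Vif-mediated degradation read as increased yellow fluorescence (Ex 488/Em 500-530) by laser-scanning cytometry.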
A general note: In qHTS, concentration-response curves come from the screen itself.

Experiment [8] has as its system Zika virus NS2B-NS3 protease. The experiment can be described thus: Primary screen GU AMC qHTS for Zika virus inhibitors (AID 1347154). Also: potency is read from the fitted curve at half-maximal effect; nearly all actives have a fitted effect of over 70% in size. The essentials:
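Unlinked Zika NS2B hydrophilic domain–NS3 protease complex at 25 nM in 10 mM Tris-HCl pH 8.0, 0.01% Tween 20, with an AMC peptide substrate. Fluorescence change (340/450 nm) over 15 min at room temperature, normalized to controls, fitted to 4-parameter Hill.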

The test system of experiment [9] is Zika virus NS2B-NS3 protease (linked construct). Briefly: Primary screen NINDS Rhodamine qHTS for Zika virus inhibitors (AID 1347160). Also: % is scaled to controls: 0 for no effect and ±100 for the full control effect; nearly all actives have a fitted effect of over 55% in size. The essentials: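 Purified NS2B-NS3 protease with the NS2B hydrophilic domain joined by a flexible linker (25 nM) in 10 mM Tris-HCl pH 8.0, 0.01% Tween 20, preincubated 15 min at RT with compound; Rhodamine110 peptide substrate 1.5 µM; fluorescence change over 15 min; 4-parameter Hill fit.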

Experiment [10] can be described thus: COV-362 Cancer Cell Toxicity qHTS against the NCATS CANVASS Library (AID 1347352). Also: potency is read from the fitted curve at half-maximal effect. The essentials: (§1)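 Luminescent ATP read-out (CellTiter-Glo, 15min at room temperature) measures survival after cells face an 11-point compound series for 72 hours at 37 degrees C/5% CO2.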
The nature of experiment [11]: A2780 Cisplatin Sensitive Ovarian Cancer Cell Toxicity qHTS against the NCATS CANVASS Library (AID 1347353). Also: potency is read from the fitted curve at half-maximal effect; nearly all actives have a fitted effect of over 60% in size. The essentials: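 Luminescent ATP content (ATPLite, 10 min at room temperature) served as the read-out after cells had been exposed to compounds for 72 hours at 37 °C. Dosing followed an 11-point concentration series.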
A short description of experiment [12]: UWB1.289-WTBRCA1 Cancer Cell Toxicity qHTS against the NCATS CANVASS Library (AID 1347354). Also: % is scaled to controls: 0 for no effect and ±100 for the full control effect. The essentials: as §1
The nature of experiment [13]: HEK-293 Cancer Cell Toxicity qHTS against the NCATS CANVASS Library (AID 1347355). Also: potency is read from the fitted curve at half-maximal effect; nearly all actives have a fitted effect of over 65% in size. The essentials: as §1
Experiment [14] can be described thus: HPAF-II 24hr Apoptosis Induction qHTS against the NCATS CANVASS Library (AID 1347356). Also: 0% is about no effect. The essentials: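 Luminescent caspase-3/7 signal (DEVD substrate, Caspase-Glo) served as read-out, taken 15 min after reagent addition to HPAF-II cells exposed 24 h to compounds.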
Experiment [15] can be described thus: HEK293 24hr Apoptosis Induction qHTS against the NCATS CANVASS Library (AID 1347359). Also: 0% is about no effect. The essentials:
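HEK293 cells, 500 per well, exposed to an 11-point compound series for 24 hours at 37 degrees C. Caspase 3/7 activity read by Caspase-Glo luminescence (DEVD substrate) after 15 min at room temperature.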

Experiment [16] is described as follows: HPAF-II 18hr Apoptosis Induction qHTS against the NCATS CANVASS Library (AID 1347360). Also: 0% is about no effect. The essentials: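 Luminescent DEVD-substrate signal, proportional to caspase activity, is measured in HPAF-II cells after 18-hour treatment across a concentration series; doxorubicin serves as control.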
Experiment [17] is described as follows: HEK293 12hr Apoptosis Induction qHTS against the NCATS CANVASS Library (AID 1347361). Also: 0% is about no effect. The essentials: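 Luminescent caspase-3/7 signal, proportional to enzyme activity, was recorded from HEK293 cultures in DMEM + 10% FBS treated for 12 hours with titrated natural products (11 points). Doxorubicin (0.1nM - 4uM) served as control.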
The target in experiment [18] is Luciferin 4-monooxygenase (Photinus pyralis) (UniProt P08659). The experiment can be described thus: Firefly luciferase counterscreen qHTS: Assay Interference Panel against the NCATS CANVASS Library (AID 1347363). Also: 0% is about no effect. The essentials: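 Purified P. pyralis luciferase (0.04 ug/mL, 4x reagent) added to Tris-acetate buffer with 0.013 mM D-luciferin, 0.013 mM ATP and 13.3 mM Mg-acetate; compounds preincubated 15 min, then luminescence read after 5 min, RT.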
On the technique in general: The purpose of a counterscreen is to sort out artefacts and off-target activity.

A short description of experiment [19]: KB-8-5-11 Cancer Cell Toxicity qHTS against the NCATS CANVASS Library (AID 1347364). Also: potency is read from the fitted curve at half-maximal effect; nearly all actives have a fitted effect of over 75% in size. The essentials:
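Plate 500 KB-8-5-11 cells per well in DMEM + 10% FBS, add compounds by pin transfer, incubate 72 hr at 37C. Add CellTiter-Glo, wait 10 minutes at room temperature, read luminescence.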

The nature of experiment [20]: KB-3-1 Cancer Cell Toxicity qHTS against the NCATS CANVASS Library (AID 1347366). Also: potency is read from the fitted curve at half-maximal effect; nearly all actives have a fitted effect of over 75% in size. The essentials:
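Cytotoxicity toward KB-3-1 cells (500/well, DMEM + 10% FBS) was scored by CellTiter-Glo luminescence following 72 hr exposure at 37C, with bortezomib titrated as control.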

Glucocorticoid receptor (Homo sapiens), sequence (P04150 whole entry, looked up, the tested form may be a part): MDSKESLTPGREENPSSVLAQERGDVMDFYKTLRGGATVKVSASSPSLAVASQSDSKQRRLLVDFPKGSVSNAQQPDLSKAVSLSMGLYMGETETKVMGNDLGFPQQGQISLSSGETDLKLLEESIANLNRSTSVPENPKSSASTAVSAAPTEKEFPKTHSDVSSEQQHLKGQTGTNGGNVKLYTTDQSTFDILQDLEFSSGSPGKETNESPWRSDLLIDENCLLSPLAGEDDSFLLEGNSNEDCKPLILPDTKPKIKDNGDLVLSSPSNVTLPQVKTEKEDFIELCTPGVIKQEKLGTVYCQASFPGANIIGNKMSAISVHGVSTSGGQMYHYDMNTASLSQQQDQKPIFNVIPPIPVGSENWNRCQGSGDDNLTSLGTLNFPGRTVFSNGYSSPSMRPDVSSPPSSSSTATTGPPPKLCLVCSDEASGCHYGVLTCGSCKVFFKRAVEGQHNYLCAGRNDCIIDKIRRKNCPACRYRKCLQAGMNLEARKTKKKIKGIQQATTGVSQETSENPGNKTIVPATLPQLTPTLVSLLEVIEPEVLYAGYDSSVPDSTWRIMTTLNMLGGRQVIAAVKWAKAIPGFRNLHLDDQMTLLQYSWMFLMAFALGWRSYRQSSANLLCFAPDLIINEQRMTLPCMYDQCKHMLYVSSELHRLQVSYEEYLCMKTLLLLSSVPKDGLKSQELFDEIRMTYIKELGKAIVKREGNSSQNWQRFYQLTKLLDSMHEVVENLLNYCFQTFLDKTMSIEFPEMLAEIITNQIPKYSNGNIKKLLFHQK
DNA dC->dU-editing enzyme APOBEC-3G (Homo sapiens), sequence (Q9HC16 whole entry, looked up): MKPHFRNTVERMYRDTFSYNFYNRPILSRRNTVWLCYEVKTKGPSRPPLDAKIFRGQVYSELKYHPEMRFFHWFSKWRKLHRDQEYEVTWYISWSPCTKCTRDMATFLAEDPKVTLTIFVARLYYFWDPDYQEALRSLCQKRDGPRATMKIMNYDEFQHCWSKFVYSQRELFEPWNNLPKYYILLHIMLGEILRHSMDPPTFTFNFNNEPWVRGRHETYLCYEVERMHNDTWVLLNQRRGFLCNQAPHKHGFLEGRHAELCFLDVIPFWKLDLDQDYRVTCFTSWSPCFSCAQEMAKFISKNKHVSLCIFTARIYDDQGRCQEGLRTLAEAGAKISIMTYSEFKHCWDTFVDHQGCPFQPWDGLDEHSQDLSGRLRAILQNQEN
3',5'-cyclic-AMP phosphodiesterase 4B (Homo sapiens), sequence (Q07343 whole entry, looked up): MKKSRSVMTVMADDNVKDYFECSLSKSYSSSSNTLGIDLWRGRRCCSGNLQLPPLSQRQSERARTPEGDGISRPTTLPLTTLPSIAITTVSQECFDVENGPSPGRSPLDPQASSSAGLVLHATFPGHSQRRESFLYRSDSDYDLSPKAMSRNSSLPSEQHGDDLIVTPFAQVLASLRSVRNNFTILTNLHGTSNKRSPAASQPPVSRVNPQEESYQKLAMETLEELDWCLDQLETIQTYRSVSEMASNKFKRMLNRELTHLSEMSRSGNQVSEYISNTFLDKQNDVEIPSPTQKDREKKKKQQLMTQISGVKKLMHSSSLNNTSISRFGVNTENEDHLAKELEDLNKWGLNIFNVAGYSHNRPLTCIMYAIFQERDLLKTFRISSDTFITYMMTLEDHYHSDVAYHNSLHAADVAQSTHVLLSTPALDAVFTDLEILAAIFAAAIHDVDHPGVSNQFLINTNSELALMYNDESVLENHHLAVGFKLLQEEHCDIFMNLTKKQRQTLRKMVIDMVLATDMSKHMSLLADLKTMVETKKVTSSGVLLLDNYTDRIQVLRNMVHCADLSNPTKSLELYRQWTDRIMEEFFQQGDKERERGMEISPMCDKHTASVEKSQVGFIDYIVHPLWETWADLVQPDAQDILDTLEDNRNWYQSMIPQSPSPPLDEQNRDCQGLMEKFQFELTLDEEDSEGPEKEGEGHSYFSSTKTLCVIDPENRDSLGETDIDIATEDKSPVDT
Luciferin 4-monooxygenase (Photinus pyralis), sequence (P08659 whole entry, looked up): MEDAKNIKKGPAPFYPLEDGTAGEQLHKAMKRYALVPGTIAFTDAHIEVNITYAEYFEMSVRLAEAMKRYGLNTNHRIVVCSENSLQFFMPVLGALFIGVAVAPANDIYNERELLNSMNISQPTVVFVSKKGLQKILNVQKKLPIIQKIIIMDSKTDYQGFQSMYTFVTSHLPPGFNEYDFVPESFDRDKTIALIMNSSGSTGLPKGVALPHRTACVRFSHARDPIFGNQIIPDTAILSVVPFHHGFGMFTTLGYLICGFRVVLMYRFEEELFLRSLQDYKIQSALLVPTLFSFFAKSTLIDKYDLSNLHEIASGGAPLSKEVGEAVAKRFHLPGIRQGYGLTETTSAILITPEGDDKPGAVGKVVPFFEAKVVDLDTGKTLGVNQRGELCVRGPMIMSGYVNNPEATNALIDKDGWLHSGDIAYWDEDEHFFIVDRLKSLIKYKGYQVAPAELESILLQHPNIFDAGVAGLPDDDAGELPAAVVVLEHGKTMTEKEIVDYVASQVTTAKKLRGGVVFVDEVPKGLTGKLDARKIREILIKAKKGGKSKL

As to `COc1ccc2c(c1)[nH]c1c(C)nccc12`, the outcome in [1], in experiment [5], in [14], in [16] and in experiment [18] was inactive. Moreover, the Potency in experiment [2] is > 20.6 µM (inactive); in [3] it was > 20.6 µM (inactive); in experiment [8], 3.36 µM (active); in experiment [10], 38.6 µM (active); in [11] it was 19.1 µM (active); in experiment [13], 7.62 µM (active). For the same compound, the values for the Potency in [19] and in experiment [20] were 38.2 µM (active) and 42.9 µM (active), respectively. Also, the Potency entry in experiment [4], in experiment [7], in experiment [9], in [12], in experiment [15] and in experiment [17] was “inactive” each time. The values for the activity change, negative = inhibition in experiment [6] (at 25.7 µM (top of the series)) and in [6] (at 57.5 µM (top of the series)) were -4.61% (inactive) and 2.5% (inactive), respectively. Moreover, the max response in experiment [6] (measured here: cell count channel max response) was -2.86% and 7%; in [6] (measured here: lipid channel max response), -9.39% and 13.6%.

The values above are taken from PubChem BioAssay (NCATS).
